About 79,000 compounds went through this panel and 15% of them were active in at least one assay; those are over-represented in the sample as a whole. Calls of active or inactive are those of the source. Rule as the data show it: active = growth inhibition above about 70%; inactive = the rest.
Experiments:
[1] = NCI Yeast Anticancer Drug Screen. Data for the wt2 strain (AID 169);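 also: 0% = growth of vehicle-treated yeast cultures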; settings: S. cerevisiae wt2 strain growth inhibition, active compounds read high
Summary of the method: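 Yeast cells were exposed to test compounds, and growth inhibition was measured relative to vehicle-treated controls.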

[2] = NCI Yeast Anticancer Drug Screen. Data for the mlh1 strain (AID 171);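 also: 0% = growth of vehicle-treated control cultures of the same strain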; settings: S. cerevisiae mlh1 strain growth inhibition, active compounds read high
Summary of the method: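 Yeast carrying a defined genetic alteration in DNA damage repair or cell cycle control were exposed to test compounds. Growth inhibition was measured relative to vehicle-treated controls.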

[3] = NCI Yeast Anticancer Drug Screen. Data for the sgs1 strain (AID 173);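 also: 0% = growth of vehicle-only control cultures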; settings: S. cerevisiae sgs1 mutant, active compounds read high
Summary of the method: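 Yeast mutant strains carrying defined defects in DNA damage repair or cell cycle control were exposed to test compounds. Growth inhibition was scored against vehicle-treated controls.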

[4] = NCI Yeast Anticancer Drug Screen. Data for the mlh1 rad18 strain (AID 175); settings: S. cerevisiae mlh1 rad18 strain growth inhibition, active compounds read high
Summary of the method: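 Growth inhibition of the yeast strain was measured after compound exposure and expressed relative to vehicle-treated controls. The strain carries defined defects in DNA damage repair.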

[5] = NCI Yeast Anticancer Drug Screen. Data for the rad18 strain (AID 177); settings: S. cerevisiae rad18 mutant growth inhibition, active compounds read high
Summary of the method: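 Yeast carrying a defined DNA damage repair alteration were exposed to compounds. Growth inhibition was expressed relative to vehicle-treated controls.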

[6] = NCI Yeast Anticancer Drug Screen. Data for the rad52 strain (AID 147);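 also: 0% = growth of vehicle-treated control cultures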; settings: S. cerevisiae rad52 mutant growth inhibition, active compounds read high
Summary of the method: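 Yeast strain carrying a DNA damage repair alteration was exposed to test compounds. Growth inhibition was measured relative to vehicle-treated controls.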

[7] = NCI Yeast Anticancer Drug Screen. Data for the wt1 strain (AID 149);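 also: 0% = growth of vehicle-treated wt1 cultures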; settings: S. cerevisiae wt1 strain (SPY 50644) growth inhibition, active compounds read high
Summary of the method: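 Compounds are added to wt1 yeast cultures. Growth is then measured. Inhibition is expressed relative to vehicle-treated controls.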

[8] = NCI Yeast Anticancer Drug Screen. Data for the rad50EPP+ strain (AID 151);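 also: 0% = growth of vehicle-treated control cultures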; settings: S. cerevisiae rad50 mutant strain, active compounds read high
Summary of the method: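 Yeast strain carrying rad50 alteration (rad50EPP+) exposed to compounds; growth inhibition measured relative to vehicle-treated controls.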

[9] = NCI Yeast Anticancer Drug Screen. Data for the mgt1 strain (AID 153); settings: S. cerevisiae mgt1 mutant growth inhibition, active compounds read high
Summary of the method: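 Yeast mgt1 strain (DNA repair/cell-cycle alteration panel) exposed to compounds; growth inhibition measured relative to vehicle-treated controls.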

[10] = NCI Yeast Anticancer Drug Screen. Data for the rad50 strain (AID 155);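 also: 0% = growth of vehicle-only cultures of the same strain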; settings: S. cerevisiae rad50 strain growth inhibition, active compounds read high
Summary of the method: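 Inhibition values express reduced yeast growth in compound-treated cultures relative to vehicle-treated controls.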

[11] = NCI Yeast Anticancer Drug Screen. Data for the mec2-1 strain (AID 157); settings: S. cerevisiae mec2-1 strain, active compounds read high
Summary of the method: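 mec2-1 yeast strain, carrying an alteration in DNA damage repair or cell cycle control, was exposed to compounds; growth inhibition was measured relative to vehicle-treated controls.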

[12] = NCI Yeast Anticancer Drug Screen. Data for the rad14 strain (AID 159);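 also: 0% = growth of vehicle-treated control cultures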; settings: S. cerevisiae rad14 strain growth inhibition, active compounds read high
Summary of the method: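 A mutant yeast strain defective in DNA damage repair is treated with compound; inhibition of its growth is scored against untreated, vehicle-exposed cultures.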

[13] = NCI Yeast Anticancer Drug Screen. Data for the sgs1 mgt1 strain (AID 161);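 also: 0% = growth of cultures given vehicle only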; settings: S. cerevisiae sgs1 mgt1 strain, active compounds read high
Summary of the method: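 Yeast cells carrying a defined DNA-repair defect were exposed to test compounds. Growth inhibition was measured relative to vehicle-treated controls.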

[14] = NCI Yeast Anticancer Drug Screen. Data for the CLN2oe strain (AID 163);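 also: 0% = growth of vehicle-only control cultures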; settings: S. cerevisiae CLN2oe strain, active compounds read high
Summary of the method: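 Yeast cells carrying a defined cell-cycle control alteration were exposed to test compounds. Growth inhibition was scored against vehicle-treated control cultures.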

[15] = NCI Yeast Anticancer Drug Screen. Data for the cln2 rad14 strain (AID 165);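 also: 0% = growth equal to vehicle treated cultures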; settings: S. cerevisiae cln2 rad14 strain, active compounds read high
Summary of the method: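 Yeast carrying cln2 and rad14 alterations (cell cycle control and DNA damage repair) were exposed to compounds. Growth inhibition was measured against vehicle-treated controls.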

[16] = NCI Yeast Anticancer Drug Screen. Data for the bub3 strain (AID 167); settings: S. cerevisiae bub3 mutant strain, active compounds read high
Summary of the method: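 Steps: expose the mutant yeast strain to compound; grow alongside vehicle-treated cultures; measure growth; express inhibition against the vehicle cultures.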

[17] = at 5.0 µM (retest, dose inferred, filed as 0.5)
[18] = at 50.0 µM (retest, dose inferred, filed as 5.0)

Measured: growth inhibition

[N-]=[N+]=NC1=C(c2ccccn2)C(=O)c2cccc3cccc1c23
active: [5]; at 100.0 µM 85%
inactive: [1]; at 1.2 µM -1% | [1]; at 3.7 µM -1% | [1]; at 11.0 µM 5% | [1]; at 33.0 µM 26% | [1]; at 100.0 µM 63% | [2]; at 1.2 µM 4% | [2]; at 3.7 µM -2% | [2]; at 11.0 µM 7% | [2]; at 33.0 µM 19% | [2]; at 100.0 µM 42% | [3]; at 1.2 µM -2% | [3]; at 3.7 µM 1% | [3]; at 11.0 µM 6% | [3]; at 33.0 µM 37% | [3]; at 100.0 µM 67% | [4]; [17] 4% | [4]; [18] 52% | [4]; at 50.0 µM 59% | [5]; at 1.2 µM 0% | [5]; at 3.7 µM 6% | [5]; at 11.0 µM 12% | [5]; at 33.0 µM 58%

NC1=NS(=O)(=O)N=C(N)C1=Cc1ccc([N+](=O)[O-])o1
active: [6]; at 33.0 µM 82% | [6]; at 100.0 µM 97% | [7]; at 100.0 µM 98% | [8]; at 33.0 µM 88% | [8]; at 100.0 µM 97% | [9]; at 100.0 µM 99% | [10]; at 33.0 µM 78% | [10]; [18] 77% | [10]; at 50.0 µM 88% | [10]; at 100.0 µM 97% | [11]; at 50.0 µM 93.8% | [11]; at 100.0 µM 98% | [12]; at 100.0 µM 97% | [13]; at 50.0 µM 92.7% | [14]; at 100.0 µM 99% | [15]; at 50.0 µM 74.7% | [16]; at 100.0 µM 98% | [1]; at 100.0 µM 98% | [2]; at 100.0 µM 98% | [3]; at 100.0 µM 98% | [4]; [18] 84% | [4]; at 50.0 µM 88.8% | [5]; at 11.0 µM 71% | [5]; at 33.0 µM 89% | [5]; at 100.0 µM 98%
inactive: [6]; at 1.2 µM -23% | [6]; at 3.7 µM -14% | [6]; at 11.0 µM 20% | [7]; at 1.2 µM -20% | [7]; at 3.7 µM -11% | [7]; at 11.0 µM -6% | [7]; at 33.0 µM -18% | [8]; at 1.2 µM 0% | [8]; at 3.7 µM 18% | [8]; at 11.0 µM 64% | [9]; at 1.2 µM 7% | [9]; at 3.7 µM 16% | [9]; at 11.0 µM 12% | [9]; at 33.0 µM 33% | [10]; at 1.2 µM 6% | [10]; at 3.7 µM 21% | [10]; [17] 3% | [10]; at 11.0 µM 42% | [11]; at 1.2 µM -20% | [11]; at 3.7 µM -25% | [11]; [17] -20% | [11]; at 11.0 µM -15% | [11]; at 33.0 µM 10% | [11]; [18] 14% | [12]; at 1.2 µM -7% | [12]; at 3.7 µM -8% | [12]; at 11.0 µM -9% | [12]; at 33.0 µM 1% | [13]; [17] -6% | [13]; [18] 43% | [14]; at 1.2 µM 9% | [14]; at 3.7 µM 0% | [14]; at 11.0 µM -11% | [14]; at 33.0 µM 13% | [15]; [17] -16% | [15]; [18] 25% | [16]; at 1.2 µM 8% | [16]; at 3.7 µM -11% | [16]; [17] 5% | [16]; at 11.0 µM -22% | [16]; at 33.0 µM -27% | [16]; [18] 47% | [16]; at 50.0 µM 68.5% | [1]; at 1.2 µM -41% | [1]; at 3.7 µM -34% | [1]; at 11.0 µM -22% | [1]; at 33.0 µM -6% | [2]; at 1.2 µM -7% | [2]; at 3.7 µM -6% | [2]; at 11.0 µM 2% | [2]; at 33.0 µM 33% | [3]; at 1.2 µM -15% | [3]; at 3.7 µM -10% | [3]; at 11.0 µM 18% | [3]; at 33.0 µM 45% | [4]; [17] 3% | [5]; at 1.2 µM 11% | [5]; at 3.7 µM 17%

Cc1ccc(C2C(Cl)C(=O)N2n2cnc3ccccc3c2=O)cc1 (centres undefined)
inactive: [6]; at 1.2 µM 6% | [6]; at 3.7 µM 11% | [6]; at 11.0 µM 8% | [6]; at 33.0 µM 9% | [6]; at 100.0 µM -8% | [7]; at 1.2 µM 8% | [7]; at 3.7 µM 14% | [7]; at 11.0 µM 19% | [7]; at 33.0 µM 6% | [7]; at 100.0 µM 6% | [8]; at 1.2 µM -13% | [8]; at 3.7 µM -6% | [8]; at 11.0 µM -3% | [8]; at 33.0 µM 34% | [8]; at 100.0 µM 51% | [9]; at 1.2 µM -15% | [9]; at 3.7 µM -11% | [9]; at 11.0 µM -23% | [9]; at 33.0 µM -19% | [9]; at 100.0 µM -27% | [10]; at 1.2 µM -2% | [10]; at 3.7 µM 0% | [10]; [17] 14% | [10]; at 11.0 µM -6% | [10]; at 33.0 µM -6% | [10]; [18] -4% | [10]; at 50.0 µM -15.2% | [10]; at 100.0 µM -20% | [11]; at 1.2 µM -6% | [11]; at 3.7 µM -12% | [11]; [17] -16% | [11]; at 11.0 µM -10% | [11]; at 33.0 µM -11% | [11]; [18] 10% | [11]; at 50.0 µM 12.5% | [11]; at 100.0 µM -15% | [12]; at 1.2 µM -15% | [12]; at 3.7 µM -19% | [12]; at 11.0 µM -9% | [12]; at 33.0 µM -12% | [12]; at 100.0 µM -4% | [13]; [17] -4% | [13]; [18] 20% | [13]; at 50.0 µM -0.75% | [14]; at 1.2 µM -23% | [14]; at 3.7 µM -43% | [14]; at 11.0 µM -18% | [14]; at 33.0 µM -54% | [14]; at 100.0 µM -20% | [15]; [17] 4% | [15]; [18] 28% | [15]; at 50.0 µM 6.4% | [16]; at 1.2 µM -10% | [16]; at 3.7 µM -7% | [16]; [17] 33% | [16]; at 11.0 µM 3% | [16]; at 33.0 µM 46% | [16]; at 50.0 µM 68.6% | [16]; at 100.0 µM 62% | [1]; at 1.2 µM -15% | [1]; at 3.7 µM -19% | [1]; at 11.0 µM -18% | [1]; at 33.0 µM -23% | [1]; at 100.0 µM -8% | [2]; at 1.2 µM -39% | [2]; at 3.7 µM -39% | [2]; at 11.0 µM -41% | [2]; at 33.0 µM -34% | [2]; at 100.0 µM -4% | [3]; at 1.2 µM 11% | [3]; at 3.7 µM 17% | [3]; at 11.0 µM 11% | [3]; at 33.0 µM 22% | [3]; at 100.0 µM 30% | [4]; [17] -9% | [4]; [18] 6% | [4]; at 50.0 µM -11.2% | [5]; at 1.2 µM -1% | [5]; at 3.7 µM 6% | [5]; at 11.0 µM -1% | [5]; at 33.0 µM -7% | [5]; at 100.0 µM -5%
active: [16]; [18] 84%
